# Reference: PubChem BioAssay (Tox21)
# Results filed as inconclusive are left out. The source made the active and inactive calls. The call rests on the fitted dose curve.
# Target: Thyrotropin receptor (Homo sapiens) (UniProt P16473)
# Assay: qHTS assay to identify small molecule antagonists of the thyroid stimulating hormone receptor (TSHR) signaling pathway (AID 1259385); further: nearly all actives have a fitted effect of over 20% in size
# Conditions: TSHR-HEK293 cAMP HTRF, TSH-stimulated antagonist mode; series mostly up to 92.4 µM
# Source text: U.S. Tox21 Program National Center for Advancing Translational Sciences [NCATS] NIH Chemical Genomics Center [NCGC] U.S. Environmental Protection Agency [EPA] National Institutes of Environmental Health Sciences [NIEHS] National Toxicology Program [NTP] U.S. Food and Drug Administration [FDA] Tox21 Assay Overview: TSHR is the receptor for thyrotropin (thyroid stimulating hormone or TSH), a member of the glycoprotein hormone family. TSH is released by the anterior pituitary gland and is the main regulator of thyroid gland growth and development. Upon binding circulating thyrotropin, a G-protein signal cascade activates adenylyl cyclase and […] cAMP concentration is increased. cAMP is a key second messenger involved extensively in cellular signal transduction pathways associated with the majority of G-protein coupled receptors (GPCRs). The activation of these GPCRs by neurotransmitters, lipids, nucleotides, peptides and hormones results in the activation or the inhibition of plasma membrane-bound adenylate cyclase through heterotrimeric G-proteins. A cell-based TSHR assay can be used to screen chemical compounds that modulate TSHR either in agonist or antagonist mode.
# Tox21 Assay Protocol Summary: TSHR-Hek293 cells were dispensed at 800 cells/4uL/well in 1536-well white plates using a Multidrop dispenser. After the assay plates were incubated at a 37C/5% CO2 incubator for 18 hrs, 23 nL of compounds dissolved in DMSO, positive controls or DMSO only was transferred to the assay plate by a pin tool, followed by 1 ul medium containing Ro20-1724. For the antagonist mode screening, 1 uL of TSH was added on the top of the cell/compound mixtures to achieve a final agonist concentration of 1.5 ng/mL. After 30 min of incubation at room temperature, 2.5 ul/well of cAMP-d2 and 2.5 ul/well of anti-cAMP-cryptate were added respectively into the assay plates using a Flying Reagent Dispenser. The plates were incubated at room temperature for 1 hr. The fluorescence intensity in the plates was measured using an Envision plate reader. Each test compound was measured at 15 concentrations and in triplicates.
# Thyrotropin receptor (Homo sapiens), sequence (P16473 whole entry, looked up): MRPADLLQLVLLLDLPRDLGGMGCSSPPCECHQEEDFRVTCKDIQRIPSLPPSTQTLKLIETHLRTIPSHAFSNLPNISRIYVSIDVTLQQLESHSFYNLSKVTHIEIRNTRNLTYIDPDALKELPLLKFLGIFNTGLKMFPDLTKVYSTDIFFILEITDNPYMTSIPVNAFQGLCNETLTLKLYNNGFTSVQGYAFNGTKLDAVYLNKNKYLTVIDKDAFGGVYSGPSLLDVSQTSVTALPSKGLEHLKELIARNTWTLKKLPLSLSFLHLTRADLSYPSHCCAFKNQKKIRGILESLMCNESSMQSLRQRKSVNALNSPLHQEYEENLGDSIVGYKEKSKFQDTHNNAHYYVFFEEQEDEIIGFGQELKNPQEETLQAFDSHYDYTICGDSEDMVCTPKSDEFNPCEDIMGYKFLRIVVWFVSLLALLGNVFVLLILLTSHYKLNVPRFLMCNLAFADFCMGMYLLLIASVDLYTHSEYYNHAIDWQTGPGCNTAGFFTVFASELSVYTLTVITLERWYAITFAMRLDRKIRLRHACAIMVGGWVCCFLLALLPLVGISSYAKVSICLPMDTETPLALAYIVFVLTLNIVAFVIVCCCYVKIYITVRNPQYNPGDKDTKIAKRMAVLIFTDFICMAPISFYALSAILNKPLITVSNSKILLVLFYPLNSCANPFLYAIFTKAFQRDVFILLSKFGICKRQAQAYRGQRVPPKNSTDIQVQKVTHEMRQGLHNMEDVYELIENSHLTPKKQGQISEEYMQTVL
row,SMILES,outcome
1,CC(C)CCCCCCCOC(=O)CCCCC(=O)OCCCCCCCC(C)C,inactive
2,CC1(C)CC(N)CC(C)(CN)C1 (stereo not given),inactive
3,O=C(O)CCCCCCCCC(=O)O,inactive
4,COC(=O)c1cccnc1,inactive
5,Cc1ccc(S(=O)(=O)N=C=O)cc1,inactive
6,CC(C)(Oc1ccc(CCNC(=O)c2ccc(Cl)cc2)cc1)C(=O)O,inactive
7,C=CCCCCCCCCC(=O)O,inactive
8,CCCCOC(=O)c1ccc(N)cc1,inactive
9,CN(C)c1ccc(Cc2ccc(N(C)C)cc2)cc1,inactive
10,CCc1ccccc1CC,inactive
11,OCc1cccc(Oc2ccccc2)c1,inactive
12,c1ccc2c(c1)Cc1ccccc1-2,inactive
13,CCNc1ccccc1,inactive
14,COc1ccc(CCC(C)=O)cc1,inactive
15,O=C(O)c1cc2ccccc2cc1O,inactive
16,COc1ccccc1OCC(O)CO (stereo not given),inactive
17,CC(=O)OCc1ccccc1,inactive
18,c1ccc(Oc2ccccc2)cc1,inactive
19,Nc1nc(N)nc(-c2ccccc2)n1,inactive
20,CCCCCC(=O)O,inactive

row,SMILES,outcome
1,C=C(C)[C@H]1CC=C(C)C(=O)C1,inactive
2,COc1cc(OC)c(C(=O)CCCN2CCCC2)c(OC)c1,inactive
3,C=CC(=O)OCCC(=O)O,inactive
4,CC1(C)OC[C@@H]2O[C@@]3(C(=O)O)OC(C)(C)O[C@H]3[C@@H]2O1,inactive
5,C[C@]12CC[C@@H]3c4ccc(O)cc4CC[C@H]3[C@@H]1C[C@@H](O)[C@@H]2O,inactive
6,CC1(C)NC(=O)NC1=O,inactive
7,O=C1C(c2[nH]c3ccccc3c2O)=Nc2ccccc21,inactive
8,CC(C)c1cccc(C(C)C)c1,inactive
9,CC(C)CC(C)O (stereo not given),inactive
10,CN/C(=C\[N+](=O)[O-])NCCSCc1csc(CN(C)C)n1,inactive
11,CCNC(=S)NCC,inactive
12,Cc1ccc2ncccc2c1,inactive
13,CCCCCCCCCCCCCCCCO,inactive
14,CCCOC(=O)c1ccccc1,inactive
15,COCCOC(=O)c1ccccc1C(=O)OCCOC,inactive
16,CCCCCCC=O,inactive
17,C[C@]12CCC(=O)C=C1CC[C@@H]1[C@@H]2[C@@H](O)C[C@@]2(C)[C@H]1CC[C@]2(O)C(=O)CO,inactive
18,CC(=O)OCc1ccco1,inactive
19,O=C(O)Cn1c(=O)n(Cc2ccc(Br)cc2F)c(=O)c2ccc(Cl)cc21,inactive
20,N[C@H](Cc1c[nH]c2ccccc12)C(=O)O,inactive
